An excerpt weighted towards active compounds, which were near 8.1% of everything screened.
Shh pathway inh: Sonic Hedgehog pathway inhibition; 22,000 compounds, 2.1% hits; AID 2313; inhibition, % (no concentration beside the values); Shh-LIGHT2 Gli-luciferase reporter, 30 h;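 active = mean inhibition across valid replicates above about 65%, limit read from the data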;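 also: pathway switched on by Shh-conditioned medium diluted 1 in 25 in low serum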
NOMO-1 viab: STK33 inhibitor candidate reducing NOMO-1 cell viability; NOMO-1 AML viability, CellTiter-Glo luminescence, 72 h; inhibition, % (test concentration not listed); 37,000 compounds, 7.5% hits; AID 2330; in the data active = inhibition above about 80%
MITF inhib: MITF inhibition. TRPM1 promoter luciferase, luminescence, 24 h. inhibition, % (concentration not given with the values). 37,000 compounds, 0.28% hits. AID 2240; in the data active = inhibition above about 85%;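 also: human melanocyte line stably carrying TRPM1 promoter luciferase reporter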
Numbers without * were called inactive; ? = inconclusive; . = not tested or not shown.

SMILES	Shh pathway inh	NOMO-1 viab	MITF inhib
CC(C)(C)c1cc(C=C(C#N)C#N)cc(C(C)(C)C)c1O	104*	97*	88*
c1cncc([C@H]2CCCCN2)c1	4	-5	0
CC1=C[C@H]2[C@]3(O)[C@H](C)[C@@H](O)[C@@]4(O)[C@H]([C@@H]3C=C(CO)C[C@]2(O)C1=O)C4(C)C	13	1	-5
CC(CO)NC(=O)C1C=C2c3cccc4[nH]cc(c34)CC2N(C)C1 (stereo not given)	-24	15	-11
O=C(O)CP(=S)(c1ccccc1)c1ccccc1	9	-14	16
COc1cc(C)c(Oc2cc(C)cc(O)c2)c(O)c1	-7	-4	9
CN1CCc2cc(O)cc3c2[C@H]1Cc1ccc(O)c(O)c1-3	31	105*	-18
C=C[C@H]1CN2CC[C@H]1C[C@@H]2[C@H](O)c1ccnc2ccccc12	-10	-29	-13
O=C1CC=C2C3CC4N(CCC45c4ccccc4N1C25)C/C3=C/CO (stereo not given)	16	7	7
CCN1C[C@@]2(COC)C3[C@@H](OC)[C@H]4[C@@H]1[C@@]3(C1C[C@]3(O)[C@H](OC(=O)c5ccccc5)C1[C@]4(OC(C)=O)[C@@H](O)[C@H]3OC)[C@@H](OC)C[C@H]2O (stereo not given in full)	48	56	-1
CCN1C[C@]2(C)CC[C@H](O)[C@@]34C2[C@H](OC)C([C@@H]13)[C@@]1(O)C[C@H](OC)[C@H]2C[C@@H]4[C@@H]1[C@H]2O	-4	107*	26
O=C1NC(=O)C(=C/C=C/c2ccccc2)C(=O)N1	?	113*	87*
NC(N)=NC(N)=Nc1ccc(Cl)cc1	-4	6	0
O=[N+]([O-])c1c(NCCO)ccc2nonc12	.	6	-14
COc1ccc(CC2c3cc(OC)c(OC)cc3CCN2C)cc1OC (stereo not given)	-55	7	-15
C[C@]1(C(=O)O)CCC[C@]2(C)c3cc(O)ccc3CC[C@@H]12	-49	.	.
C=C(C)C1Cc2c(ccc3c(=O)c4c(oc23)COc2cc(OC)c(OC)cc2-4)O1 (stereo not given)	?	-9	6
CO[C@H]1[C@H](O)[C@@H](O[C@H]2CC[C@]3(C=O)C4CC[C@]5(C)[C@@H](C6=CC(=O)OC6)CC[C@]5(O)C4CC[C@@H]3C2)O[C@@H](C)[C@@H]1O (stereo not given in full)	-53	112*	29
CC1=CC(=O)c2c(O)cccc2C1=O	97*	105*	97*
C/C(CC(c1ccccc1)c1c(O)c2ccccc2oc1=O)=N/O (stereo not given)	.	-8	3
O=C1CCCC2C3CC(CN12)[C@@H]1CCCCN1C3 (stereo not given in full)	3	-23	-2
CCOP(=S)(OCC)Oc1nc(Cl)c(Cl)cc1Cl	-6	-9	13
CC1(C)C(C(=O)Nc2ccccc2C(F)(F)F)C1(C)C	-37	8	-12
CCN(CC)C(=O)N[C@@H]1C[C@@H]2c3cccc4[nH]cc(c34)C[C@H]2N(C)C1	-33	14	-15
CO[C@H]1[C@H](O)[C@H](O[C@H]2CC[C@]3(C)C4CC[C@]5(C)[C@H](C6=CC(=O)OC6)CC[C@]5(O)C4CC[C@@H]3C2)O[C@@H](C)[C@@H]1O (stereo not given in full)	-5	123*	31
C/C1=C/C(=O)O[C@@H]2C[C@@H](CC[C@H](C)/C=C\CC1)O[C@@](O)([C@@H]1CSC(=O)N1)C2	102*	114*	48

High-throughput results from PubChem.
